These results are taken from publication PMC7862700, “An all-to-all approach to the identification of sequence-specific readers for epigenetic DNA modifications on cytosine”.

Assay in all cases: DAPPL (digital affinity profiling via proximity ligation, sequencing); 10 mM Tris-HCl pH 7.5, 50 mM NaCl, 1 mM DTT, 4% glycerol, room temperature, 30 min; GST-TFs on glutathione beads, 16-mer random dsDNA library, 0.1% formaldehyde crosslink after washing; high values mean tight binding
Common to all, as to conditions: protein: recombinant; tags: N-terminal GST; dsDNA, one strand shown

For one experiment, the target named is T1, GABPA (Homo sapiens, UniProt Q06546 1-454).
T1 sequence: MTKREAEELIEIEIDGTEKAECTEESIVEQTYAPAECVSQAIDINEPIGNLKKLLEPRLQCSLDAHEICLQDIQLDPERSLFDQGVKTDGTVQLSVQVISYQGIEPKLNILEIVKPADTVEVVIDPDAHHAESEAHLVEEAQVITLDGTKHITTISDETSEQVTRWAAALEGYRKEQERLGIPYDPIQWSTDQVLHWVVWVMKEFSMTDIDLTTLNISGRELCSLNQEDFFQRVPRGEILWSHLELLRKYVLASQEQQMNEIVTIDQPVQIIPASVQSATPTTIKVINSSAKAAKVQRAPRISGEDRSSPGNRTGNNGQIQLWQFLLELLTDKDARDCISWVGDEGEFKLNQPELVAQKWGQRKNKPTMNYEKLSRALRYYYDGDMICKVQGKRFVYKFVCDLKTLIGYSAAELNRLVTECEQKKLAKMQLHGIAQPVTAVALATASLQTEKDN
In short, it runs like this: (§1)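 Binding signal is each hexamer's read frequency for a factor divided by its frequency in the tag-only sample. The factors were GST-fused human transcription factors from yeast, captured on glutathione beads, DNA-barcoded and pooled with that sample. Pools were incubated with 200 nmole of a random double-stranded 16-mer DNA library in Tris/NaCl/DTT/glycerol buffer at room temperature for 30 min, then washed, crosslinked with 0.1% formaldehyde, proximity-ligated with BsaI/T4 ligase (1 h, 37 °C), PCR-amplified and sequenced on an Illumina NextSeq500.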

The target of another experiment is T2, ERG (Homo sapiens, UniProt P11308 1-479).
T2 sequence: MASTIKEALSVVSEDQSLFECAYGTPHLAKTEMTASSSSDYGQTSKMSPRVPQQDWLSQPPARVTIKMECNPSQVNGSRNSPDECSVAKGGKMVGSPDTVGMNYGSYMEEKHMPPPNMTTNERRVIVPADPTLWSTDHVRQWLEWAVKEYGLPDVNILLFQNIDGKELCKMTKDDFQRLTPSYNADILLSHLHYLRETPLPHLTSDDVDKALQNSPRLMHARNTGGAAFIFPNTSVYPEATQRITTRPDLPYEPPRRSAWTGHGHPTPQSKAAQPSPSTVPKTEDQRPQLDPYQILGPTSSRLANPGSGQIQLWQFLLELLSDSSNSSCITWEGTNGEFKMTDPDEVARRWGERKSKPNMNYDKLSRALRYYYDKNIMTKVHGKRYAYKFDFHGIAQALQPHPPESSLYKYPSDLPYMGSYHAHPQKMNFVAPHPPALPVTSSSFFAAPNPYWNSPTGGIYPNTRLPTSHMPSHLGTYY
The essentials:
as §1

Another experiment addresses ELF1 (Homo sapiens, UniProt P32519 1-619). The essentials: as §1
In another experiment the target is T3, EHF (Homo sapiens, UniProt Q9NZC4 1-300).
T3 sequence: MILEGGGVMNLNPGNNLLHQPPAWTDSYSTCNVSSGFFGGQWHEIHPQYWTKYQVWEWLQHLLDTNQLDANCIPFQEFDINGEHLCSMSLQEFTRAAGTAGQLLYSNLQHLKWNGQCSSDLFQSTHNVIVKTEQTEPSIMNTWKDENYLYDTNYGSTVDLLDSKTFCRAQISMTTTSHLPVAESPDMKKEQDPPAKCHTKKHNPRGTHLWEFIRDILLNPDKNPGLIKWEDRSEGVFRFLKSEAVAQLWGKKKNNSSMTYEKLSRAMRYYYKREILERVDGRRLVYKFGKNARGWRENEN
The essentials:
as §1

A further experiment has as its target SPI1 (Homo sapiens, UniProt P17947 1-270). The essentials: as §1
Another experiment deals with SPIB (Homo sapiens, UniProt Q01892 1-262). In short, it runs like this: as §1
Chain of SPIB (Q01892 whole entry): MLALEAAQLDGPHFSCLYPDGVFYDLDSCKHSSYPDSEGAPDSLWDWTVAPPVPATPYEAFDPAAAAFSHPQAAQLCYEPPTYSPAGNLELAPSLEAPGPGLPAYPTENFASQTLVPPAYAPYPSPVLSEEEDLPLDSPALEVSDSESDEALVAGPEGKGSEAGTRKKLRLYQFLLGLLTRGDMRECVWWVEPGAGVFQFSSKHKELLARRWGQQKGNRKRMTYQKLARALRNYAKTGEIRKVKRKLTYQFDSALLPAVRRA
The next experiment has as its target T4, FEV (Homo sapiens, UniProt Q99581 1-238).
T4 sequence: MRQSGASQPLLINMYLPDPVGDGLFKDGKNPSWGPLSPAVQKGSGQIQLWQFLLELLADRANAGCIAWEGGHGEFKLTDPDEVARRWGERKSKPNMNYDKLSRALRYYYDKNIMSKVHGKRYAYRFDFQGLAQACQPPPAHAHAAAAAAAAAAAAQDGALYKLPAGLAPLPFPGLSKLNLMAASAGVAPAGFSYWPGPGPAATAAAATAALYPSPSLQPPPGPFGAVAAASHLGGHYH
In short, it runs like this: as §1

In a further experiment the target is ETV5 (Homo sapiens, UniProt P41161 1-510). The essentials:
as §1

The target of the next experiment is ELF4 (Homo sapiens, UniProt Q99607 1-663). The essentials:
as §1

A further experiment has as its target T5, ETV2 (Homo sapiens, UniProt O00321 1-342).
T5 sequence: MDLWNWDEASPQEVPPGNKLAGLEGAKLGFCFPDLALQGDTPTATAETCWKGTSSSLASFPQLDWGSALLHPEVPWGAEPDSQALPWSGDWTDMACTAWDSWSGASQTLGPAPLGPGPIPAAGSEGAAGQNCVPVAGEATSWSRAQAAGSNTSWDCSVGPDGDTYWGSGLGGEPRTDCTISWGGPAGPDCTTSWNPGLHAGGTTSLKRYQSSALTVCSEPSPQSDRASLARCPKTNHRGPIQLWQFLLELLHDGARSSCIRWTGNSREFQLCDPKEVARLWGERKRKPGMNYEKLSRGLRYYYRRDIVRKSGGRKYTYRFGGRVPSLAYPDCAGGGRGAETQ
In short, it runs like this: as §1

A further experiment addresses T6, ELF3 (Homo sapiens, UniProt P78545 1-371).
T6 sequence: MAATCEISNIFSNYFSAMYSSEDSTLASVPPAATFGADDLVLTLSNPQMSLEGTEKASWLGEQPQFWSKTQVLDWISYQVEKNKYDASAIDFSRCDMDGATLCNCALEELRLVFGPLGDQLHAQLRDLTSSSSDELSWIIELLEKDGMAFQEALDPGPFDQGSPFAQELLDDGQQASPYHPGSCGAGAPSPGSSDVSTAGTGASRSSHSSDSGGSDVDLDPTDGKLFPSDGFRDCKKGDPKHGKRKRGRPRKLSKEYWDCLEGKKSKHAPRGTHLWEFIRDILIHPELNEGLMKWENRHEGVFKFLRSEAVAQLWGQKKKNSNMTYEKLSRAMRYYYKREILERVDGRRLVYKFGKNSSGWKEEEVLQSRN
In short, it runs like this: as §1

Another experiment concerns the target ETV1 (Homo sapiens, UniProt P50549 1-477). The essentials: as §1
A further experiment has as its target T7, ERF (Homo sapiens, UniProt P50548 1-548).
T7 sequence: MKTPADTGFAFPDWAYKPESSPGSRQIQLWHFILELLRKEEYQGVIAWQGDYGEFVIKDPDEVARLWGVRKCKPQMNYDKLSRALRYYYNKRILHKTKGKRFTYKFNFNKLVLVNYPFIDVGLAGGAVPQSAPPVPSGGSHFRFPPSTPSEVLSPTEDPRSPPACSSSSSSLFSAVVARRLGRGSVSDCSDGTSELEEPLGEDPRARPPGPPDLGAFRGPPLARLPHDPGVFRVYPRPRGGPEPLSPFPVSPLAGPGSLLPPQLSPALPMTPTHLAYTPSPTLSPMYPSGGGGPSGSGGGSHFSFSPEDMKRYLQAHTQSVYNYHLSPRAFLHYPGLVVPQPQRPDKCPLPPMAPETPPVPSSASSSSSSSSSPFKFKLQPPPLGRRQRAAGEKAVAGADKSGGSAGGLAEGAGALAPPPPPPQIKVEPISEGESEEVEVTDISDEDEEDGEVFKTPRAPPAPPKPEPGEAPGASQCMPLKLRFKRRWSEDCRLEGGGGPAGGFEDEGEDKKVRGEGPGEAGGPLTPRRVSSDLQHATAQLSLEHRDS
In short, it runs like this:
as §1

The target in another experiment is T8, ETV3L (Homo sapiens, UniProt Q6ZN32 1-361).
T8 sequence: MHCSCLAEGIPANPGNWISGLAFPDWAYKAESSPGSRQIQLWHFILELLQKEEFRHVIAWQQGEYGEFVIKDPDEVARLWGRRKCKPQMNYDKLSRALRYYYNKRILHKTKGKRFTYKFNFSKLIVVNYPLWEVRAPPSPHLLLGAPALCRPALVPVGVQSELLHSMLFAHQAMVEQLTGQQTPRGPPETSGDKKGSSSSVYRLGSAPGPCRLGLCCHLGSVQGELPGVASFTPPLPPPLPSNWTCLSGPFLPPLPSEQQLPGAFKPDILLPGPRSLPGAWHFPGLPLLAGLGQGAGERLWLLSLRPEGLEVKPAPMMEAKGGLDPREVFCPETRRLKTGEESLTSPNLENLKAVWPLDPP
The essentials:
as §1

A further experiment addresses T9, ETV7 (Homo sapiens, UniProt Q9Y603 1-341).
T9 sequence: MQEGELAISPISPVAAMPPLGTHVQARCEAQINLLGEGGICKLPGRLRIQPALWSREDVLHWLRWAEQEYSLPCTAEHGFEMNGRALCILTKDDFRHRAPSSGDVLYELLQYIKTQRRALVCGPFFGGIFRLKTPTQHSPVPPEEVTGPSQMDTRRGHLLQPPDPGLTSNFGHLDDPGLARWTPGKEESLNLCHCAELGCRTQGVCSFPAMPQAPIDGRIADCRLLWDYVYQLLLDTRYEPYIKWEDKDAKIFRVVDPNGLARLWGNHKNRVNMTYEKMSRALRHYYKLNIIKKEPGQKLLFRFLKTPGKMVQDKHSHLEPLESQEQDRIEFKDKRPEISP
The essentials:
as §1

The next experiment addresses T10, ETV3 (Homo sapiens, UniProt P41162-2 1-143).
T10 sequence: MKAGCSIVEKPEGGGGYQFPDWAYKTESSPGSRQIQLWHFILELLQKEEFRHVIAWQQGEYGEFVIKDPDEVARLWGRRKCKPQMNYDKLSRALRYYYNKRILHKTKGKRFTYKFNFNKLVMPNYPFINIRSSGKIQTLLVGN
In short, it runs like this: as §1

Chain of ELF4 (Q99607 whole entry): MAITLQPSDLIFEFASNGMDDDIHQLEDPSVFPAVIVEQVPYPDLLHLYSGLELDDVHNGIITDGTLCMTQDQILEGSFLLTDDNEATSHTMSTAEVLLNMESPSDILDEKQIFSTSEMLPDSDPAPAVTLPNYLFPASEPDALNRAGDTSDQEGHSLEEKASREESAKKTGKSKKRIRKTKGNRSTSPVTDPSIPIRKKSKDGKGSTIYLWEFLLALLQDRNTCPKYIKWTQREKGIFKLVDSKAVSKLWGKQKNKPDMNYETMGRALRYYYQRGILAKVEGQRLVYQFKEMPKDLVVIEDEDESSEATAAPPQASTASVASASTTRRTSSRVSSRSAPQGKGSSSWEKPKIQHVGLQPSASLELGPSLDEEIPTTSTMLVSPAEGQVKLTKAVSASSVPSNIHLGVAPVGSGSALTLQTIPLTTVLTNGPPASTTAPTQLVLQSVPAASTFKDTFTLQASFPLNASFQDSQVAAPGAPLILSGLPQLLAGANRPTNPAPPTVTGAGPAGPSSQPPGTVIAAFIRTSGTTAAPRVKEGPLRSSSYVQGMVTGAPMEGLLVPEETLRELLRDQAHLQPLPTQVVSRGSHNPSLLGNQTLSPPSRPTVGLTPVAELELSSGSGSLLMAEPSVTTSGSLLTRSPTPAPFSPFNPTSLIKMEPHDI
Chain of ETV5 (P41161 whole entry): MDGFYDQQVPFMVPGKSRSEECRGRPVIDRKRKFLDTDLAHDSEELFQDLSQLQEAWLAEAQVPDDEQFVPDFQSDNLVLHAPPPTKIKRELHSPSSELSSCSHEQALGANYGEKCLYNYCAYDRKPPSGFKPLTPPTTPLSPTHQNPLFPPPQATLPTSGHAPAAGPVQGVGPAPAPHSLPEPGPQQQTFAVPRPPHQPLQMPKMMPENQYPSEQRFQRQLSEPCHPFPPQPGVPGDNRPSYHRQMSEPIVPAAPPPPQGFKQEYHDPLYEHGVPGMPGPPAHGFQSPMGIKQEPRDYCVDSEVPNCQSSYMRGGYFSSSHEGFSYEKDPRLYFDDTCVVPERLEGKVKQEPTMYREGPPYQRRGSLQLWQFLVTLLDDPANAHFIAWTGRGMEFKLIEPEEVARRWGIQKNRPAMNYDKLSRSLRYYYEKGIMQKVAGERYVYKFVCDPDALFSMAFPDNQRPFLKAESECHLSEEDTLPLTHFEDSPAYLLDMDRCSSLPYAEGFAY
Chain of ETV1 (P50549 whole entry): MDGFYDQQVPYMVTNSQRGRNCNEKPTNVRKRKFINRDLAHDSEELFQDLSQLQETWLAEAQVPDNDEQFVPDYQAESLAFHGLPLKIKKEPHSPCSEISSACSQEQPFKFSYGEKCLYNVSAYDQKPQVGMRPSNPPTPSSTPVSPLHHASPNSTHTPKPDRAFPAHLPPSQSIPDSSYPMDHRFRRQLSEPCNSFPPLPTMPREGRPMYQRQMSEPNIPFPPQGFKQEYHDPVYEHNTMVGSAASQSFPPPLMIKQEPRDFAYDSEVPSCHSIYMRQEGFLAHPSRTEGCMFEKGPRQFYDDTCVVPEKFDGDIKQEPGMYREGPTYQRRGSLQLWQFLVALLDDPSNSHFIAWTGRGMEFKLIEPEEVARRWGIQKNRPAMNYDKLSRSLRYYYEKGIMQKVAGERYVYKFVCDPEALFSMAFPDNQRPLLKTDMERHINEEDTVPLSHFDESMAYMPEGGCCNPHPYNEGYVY
Chain of ELF1 (P32519 whole entry): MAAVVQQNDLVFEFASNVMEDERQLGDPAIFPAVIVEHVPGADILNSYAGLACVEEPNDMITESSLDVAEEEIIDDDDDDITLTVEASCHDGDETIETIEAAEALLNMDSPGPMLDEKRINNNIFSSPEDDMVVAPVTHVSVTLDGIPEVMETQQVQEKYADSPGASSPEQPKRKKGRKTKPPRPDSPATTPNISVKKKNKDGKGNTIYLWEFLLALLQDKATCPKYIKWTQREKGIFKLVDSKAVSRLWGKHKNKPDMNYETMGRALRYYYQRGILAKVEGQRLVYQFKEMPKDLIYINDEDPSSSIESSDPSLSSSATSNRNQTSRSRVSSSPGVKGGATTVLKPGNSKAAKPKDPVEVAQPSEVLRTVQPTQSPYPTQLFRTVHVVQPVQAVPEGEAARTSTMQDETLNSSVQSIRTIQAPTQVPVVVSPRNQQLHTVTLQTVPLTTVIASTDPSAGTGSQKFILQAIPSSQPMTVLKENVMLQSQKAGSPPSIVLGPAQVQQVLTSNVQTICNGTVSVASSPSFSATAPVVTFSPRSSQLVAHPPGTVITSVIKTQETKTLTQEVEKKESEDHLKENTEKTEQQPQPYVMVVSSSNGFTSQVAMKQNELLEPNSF

With ACTGGA, the binding signal in the experiment with GABPA was 1.12 fold enrichment (6-mer frequency, TF over GST control); in the experiment with ERG, 1.08 fold enrichment (6-mer frequency, TF over GST control); with ELF1, 1.03 fold enrichment (6-mer frequency, TF over GST control); with EHF it was 1.02 fold enrichment (6-mer frequency, TF over GST control); with SPI1, 1.1 fold enrichment (6-mer frequency, TF over GST control); with SPIB, 1.03 fold enrichment (6-mer frequency, TF over GST control). In addition, the binding signal is 1 fold enrichment (6-mer frequency, TF over GST control) with FEV; 1.09 fold enrichment (6-mer frequency, TF over GST control) with ETV5; 1.1 fold enrichment (6-mer frequency, TF over GST control) with ELF4; 1.17 fold enrichment (6-mer frequency, TF over GST control) with ETV2; 1.1 fold enrichment (6-mer frequency, TF over GST control) with ELF3; 1.06 fold enrichment (6-mer frequency, TF over GST control) with ETV1. The binding signal is 1.03 fold enrichment (6-mer frequency, TF over GST control) in the experiment with ERF; 1.02 fold enrichment (6-mer frequency, TF over GST control) with ETV3L; 1.01 fold enrichment (6-mer frequency, TF over GST control) in the experiment with ETV7; 1.05 fold enrichment (6-mer frequency, TF over GST control) in the experiment with ETV3.
